In PubChem BioAssay (NCATS):
Inconclusive results are not listed. Active and inactive are the calls of the source. Unless noted, calls come from the whole dose curve; as a rule, active = well fitted curve in the direction sought with a large enough effect; inconclusive = small, poorly fitted or top-dose-only effect, or another doubt; inactive = no such curve, though single readings can be large; an effect the other way counts as inactive or inconclusive.

Columns and labels:
[1] = biological target: Glucocorticoid receptor (Homo sapiens) (UniProt P04150); experiment: GR-GFP Redistribution (AID 450;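 active = compounds whose dose series gives a full or clear partial fitted curve of increased nuclear translocation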; note: potency is the fitted concentration of half-maximal effect); settings: U2OS GR-GFP nuclear translocation, laser cytometry, 2 h
Chain of Glucocorticoid receptor (Homo sapiens) (P04150 whole entry, looked up, the tested form may be a part): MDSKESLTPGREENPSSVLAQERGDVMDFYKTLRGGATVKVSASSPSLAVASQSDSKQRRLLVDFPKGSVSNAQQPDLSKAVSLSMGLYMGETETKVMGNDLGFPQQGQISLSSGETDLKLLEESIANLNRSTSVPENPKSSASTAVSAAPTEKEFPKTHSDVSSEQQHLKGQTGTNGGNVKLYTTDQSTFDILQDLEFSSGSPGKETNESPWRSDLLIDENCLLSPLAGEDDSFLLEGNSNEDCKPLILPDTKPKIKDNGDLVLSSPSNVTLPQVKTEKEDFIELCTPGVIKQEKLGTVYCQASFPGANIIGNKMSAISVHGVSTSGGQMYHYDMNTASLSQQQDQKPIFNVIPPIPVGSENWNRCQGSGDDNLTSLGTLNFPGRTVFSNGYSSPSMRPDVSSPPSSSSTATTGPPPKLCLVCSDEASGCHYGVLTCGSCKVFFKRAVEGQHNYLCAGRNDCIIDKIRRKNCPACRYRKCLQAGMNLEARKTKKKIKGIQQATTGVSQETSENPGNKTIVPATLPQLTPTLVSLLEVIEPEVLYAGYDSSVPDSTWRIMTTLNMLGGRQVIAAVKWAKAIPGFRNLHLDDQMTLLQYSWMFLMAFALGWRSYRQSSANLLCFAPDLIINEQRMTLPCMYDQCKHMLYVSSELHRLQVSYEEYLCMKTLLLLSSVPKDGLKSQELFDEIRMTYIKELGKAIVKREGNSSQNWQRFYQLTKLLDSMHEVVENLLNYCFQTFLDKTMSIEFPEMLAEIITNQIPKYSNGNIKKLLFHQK

[2] = biological target: Glucocorticoid receptor (Homo sapiens) (UniProt P04150); experiment: GR-EFC Redistribution (AID 451; calls by dose curve; note: potency is the fitted concentration of half-maximal effect); settings: CHO-K1 GR-EFC translocation, beta-gal luminescence, 2 h
Procedure, shortened: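 CHO-K1 cells stably expressing nuclear-localized β-gal enzyme acceptor and GR fused C-terminally to the enzyme donor fragment; ligand-driven nuclear translocation restores β-gal by complementation. Compounds titrated up to 46 uM final, 2 h at 37 °C; luminescence read.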

[3] = qHTS Assay for Lipid Storage Modulators (AID 1519; calls by dose curve; for activity change, negative = inhibition: % is set by controls: 0 for no effect and ±100 for the full control effect); settings: Drosophila S3 cells, BODIPY lipid droplet/cell ratio, laser cytometry, cells loaded with oleic acid
Procedure, shortened: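 Cells seeded at 5,000 per well were treated with compounds over a concentration series and loaded with oleic acid (400 uM, as added). Lipid droplet fluorescence (488 nm excitation, 500-530 nm channel) was read by laser-scanning cytometry and normalized to 20 uM Triacsin C.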

[4] = biological target: Ubiquitin carboxyl-terminal hydrolase 1 (Homo sapiens) (UniProt O94782); experiment: Inhibitors of USP1/UAF1: Pilot qHTS (AID 504865); note: potency is the fitted concentration of half-maximal effect; nearly all actives have a fitted effect of over 35% in size
Chain of Ubiquitin carboxyl-terminal hydrolase 1 (Homo sapiens) (O94782 whole entry, looked up): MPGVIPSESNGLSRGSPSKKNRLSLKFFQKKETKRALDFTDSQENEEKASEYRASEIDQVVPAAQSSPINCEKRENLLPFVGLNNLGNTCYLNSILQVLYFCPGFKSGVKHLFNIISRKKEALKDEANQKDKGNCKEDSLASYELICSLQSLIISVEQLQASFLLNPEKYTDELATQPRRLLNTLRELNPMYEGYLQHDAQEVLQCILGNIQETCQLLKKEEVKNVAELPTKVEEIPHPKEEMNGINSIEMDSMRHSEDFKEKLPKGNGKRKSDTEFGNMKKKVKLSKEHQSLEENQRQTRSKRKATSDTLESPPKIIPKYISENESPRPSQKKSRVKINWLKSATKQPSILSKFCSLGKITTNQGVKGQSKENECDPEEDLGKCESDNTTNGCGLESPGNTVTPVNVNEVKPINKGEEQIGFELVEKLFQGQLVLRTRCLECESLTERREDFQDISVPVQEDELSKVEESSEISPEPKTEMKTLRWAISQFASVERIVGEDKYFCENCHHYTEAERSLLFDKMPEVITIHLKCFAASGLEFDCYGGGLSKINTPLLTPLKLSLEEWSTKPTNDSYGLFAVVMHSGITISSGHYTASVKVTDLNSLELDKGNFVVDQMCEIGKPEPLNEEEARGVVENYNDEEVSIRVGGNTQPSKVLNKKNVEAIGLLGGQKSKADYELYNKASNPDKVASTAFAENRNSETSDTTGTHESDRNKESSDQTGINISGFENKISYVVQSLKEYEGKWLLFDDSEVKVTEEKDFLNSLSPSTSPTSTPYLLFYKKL
Procedure, shortened: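 USP1/UAF1 complex (1nM) preincubated with compound 15 min at room temperature, then Ub-Rho substrate (150nM final) added. Fluorescence read kinetically at 480/540 nm, 6 reads every 60 seconds. Buffer: 50mM HEPES pH 7.8, 0.5mM EDTA, 0.1 mg/ml BSA, 1mM TCEP, 0.01% Tween-20.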

[5] = biological target: DNA dC->dU-editing enzyme APOBEC-3G (Homo sapiens) (UniProt Q9HC16); experiment: qHTS for inhibitors of Vif-A3G interactions: Validation (AID 588379); note: 0% is about no effect
Chain of DNA dC->dU-editing enzyme APOBEC-3G (Homo sapiens) (Q9HC16 whole entry, looked up): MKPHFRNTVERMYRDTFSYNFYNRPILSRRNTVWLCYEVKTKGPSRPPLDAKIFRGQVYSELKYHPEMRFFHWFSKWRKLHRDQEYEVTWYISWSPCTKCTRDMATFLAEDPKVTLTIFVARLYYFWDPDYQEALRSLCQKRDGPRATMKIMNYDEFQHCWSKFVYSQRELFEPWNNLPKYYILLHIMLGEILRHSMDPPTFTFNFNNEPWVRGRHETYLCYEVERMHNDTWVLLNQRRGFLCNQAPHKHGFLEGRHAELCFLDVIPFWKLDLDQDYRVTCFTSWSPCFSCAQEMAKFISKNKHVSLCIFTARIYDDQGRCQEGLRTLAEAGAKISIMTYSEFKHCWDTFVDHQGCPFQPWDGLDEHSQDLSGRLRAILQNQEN
Procedure, shortened: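 Yellow fluorescence (Ex 488, Em 500-530) of Vif-coexpressing HeLa A3G-eYFP cells, scanned by Acumen cytometer, reports blocked A3G degradation. Cells plated at 700/well overnight at 37 deg C before compound addition, then a further overnight compound incubation at 37 deg C.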

[6] = test system: Zika virus NS2B-NS3 protease; experiment: Primary screen GU AMC qHTS for Zika virus inhibitors (AID 1347154);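 note: 0% = no-inhibitor control and -100% = no-enzyme control; nearly all actives have a fitted effect of over 70% in size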
Procedure, shortened: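 Unlinked Zika NS2B hydrophilic domain/NS3 protease domain noncovalent complex (25 nM final) in 10 mM Tris-HCl pH 8.0, 0.01% Tween 20, with AMC peptide substrate. Fluorescence (ex 340, em 450 nm) change over 15 min, room temperature; percent inhibition fitted to 4-parameter Hill equation.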

[7] = Counterscreen qHTS for small molecule stabilizers of the endoplasmic reticulum resident proteome: GLuc-NoTag assay (AID 1508627); note: potency is the fitted concentration of half-maximal effect
Procedure, shortened: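 Secreted GLuc lacking the SERCaMP modification is measured in SH-SY5Y cells exposed to compound for 19 h and then to thapsigargin (100 nM, 4 h) to deplete ER calcium; hits retested at 11 concentrations, up to 76.6 uM.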

[8] = Confirmatory qHTS for small molecule stabilizers of the endoplasmic reticulum resident proteome: Secreted ER Calcium Modulated Protein (SERCaMP) assay (AID 1508628); note: potency is the fitted concentration of half-maximal effect; nearly all actives have a fitted effect of over 40% in size
Procedure, shortened: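 Reporter secretion upon ER calcium depletion (100 nM thapsigargin, 4 h, 37C) is measured as medium luminescence with coelenterazine, after 16 h compound pretreatment of SH-SY5Y-GLuc-SERCaMP cells; primary at three concentrations up to 38.3 uM, follow-up at 11 (up to 76.6 uM).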

[9] = Cell Viability qHTS for small molecule stabilizers of the endoplasmic reticulum resident proteome (AID 1508629); settings: cell viability counter-screen, 100 nM thapsigargin for final 4 h;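 note: human SH-SY5Y neuroblastoma cells carrying the GLuc-SERCaMP reporter; compound exposure about 46 h in total before the viability read; % is set by controls: 0 for no effect and ±100 for the full control effect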

Cl.Cl.Cl.Cl.Cl.Cl.N.N.N.N.NNNNN.NNNNN.O.O.[Ru].[Ru].[Ru]
Potency [1]: > 46 µM (inactive) | Potency [2]: > 46 µM (inactive) | activity change, negative = inhibition ([3]; at 57.5 µM (top of the series)): -5.89% (inactive) | max response ([3]; measured here: cell count channel max response): -27.5% | max response ([3]; measured here: lipid channel max response): -31.1% | Potency [4]: 50.1 µM (active) | Potency [5]: inactive | Potency [6]: inactive | Potency [7]: 12.6 µM (active) | Potency [8]: 15.8 µM (active) | max response [9]: 7.14% (inactive)
